Measurements from PubChem BioAssay AID2100 (National Center for Advancing Translational Sciences (NCATS), 2009).
The whole screen tested about 300,000 compounds, of which about 1,200 (0.4%) were called active. About 3% were inconclusive and are not listed. The sample as a whole holds a higher share of actives than the screen did. A number with no mark means an inactive call. The call rests on the fitted dose curve; in most records, active means well fitted inhibition curve with a large enough effect; inconclusive means small, poorly fitted or top-dose-only effect, or another doubt; inactive means no such curve, though single readings can be large or run the other way.

These compounds were tested against Lysosomal alpha-glucosidase (Homo sapiens) (UniProt P10253) (assay: qHTS Assay for Inhibitors and Activators of Human alpha-Glucosidase Cleavage of Glycogen). Settings: recombinant GAA, glycogen substrate, Amplex Red glucose oxidase fluorescence; series mostly up to 76.3 µM; activity change, negative = inhibition: at the top concentration.
Method in brief: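 qHTS, 1536-well; enzyme 4 nM final; cpd up to 77 uM; substrate bovine liver glycogen 30 ug; 50 mM citrate/phosphate pH 5.0, 0.01% Tween-20; 37 C, 40 min; Amplex Red detection 45 min RT; Hill fit → AC50.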
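Further: the screen sought inhibitors and activators.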
Potency means the concentration at half of the fitted maximal effect.
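Wherever activity change, negative = inhibition is given: 0% = full enzyme reaction and -100% = no-enzyme basal signal.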

In order of rising “activity change, negative = inhibition” value:
1. CC(=O)c1ccc(NC(=O)c2nc(-c3ccc(C)cc3)n3c2CCCCC3)cc1  -23.7%
2. CCOc1ccc(N/C=C/C(=O)c2cc(OC)c(OC)c(OC)c2)cc1  -23.1%
3. CSc1nc(Nc2ccc(F)cc2)cc(-c2ccccc2)n1  -15%
4. CCOc1ccc(N/C=C/C(=O)c2ccccc2)cc1  -14.9%
5. COc1ccccc1CNc1ccc(-c2nc(-c3ccccc3C)no2)cc1[N+](=O)[O-]  -14.1%
6. CCOc1ccc(N(CC)S(=O)(=O)N2CCCC(C(=O)Nc3ccc(C(C)=O)cc3)C2)cc1 (stereo unspecified)  -13.1%
7. COc1ccc(NC(=O)CSc2nc3ncccc3[nH]2)c(OC)c1  -12.5%
8. O=C(CSc1nc(-c2cccc(F)c2)[nH]c1-c1ccccc1)Nc1ccc2c(c1)OCO2  -11.3%
9. CCOc1ccc(N(CC)C(=O)c2noc3c2COc2ccc(C)cc2-3)cc1  -9.78%
10. COc1ccc2[nH]c3c(c2c1)CCN(C(=O)CCC1CCCC1)C3c1ccc(F)cc1 (stereo unspecified)  -9.42%
11. Cc1oc(-c2ccccc2)nc1Cn1c(SCc2cccc(C(F)(F)F)c2)nc2cccnc21  -9.3%
12. COc1ccc2c(c1)Cc1sc(NC(=O)c3ccccc3Br)nc1-2  -9.29%
13. CCN(CCCNC(=O)c1cc2cc3cc(OC)ccc3nc2s1)c1ccccc1  -9.2%
14. CCCCN1C(=O)c2[nH]nc(-c3ccccc3O)c2C1c1cccc(OCc2ccccc2)c1 (stereo unspecified)  -8.47%
15. O=c1c2cccnc2n(Cc2cccc(F)c2)c(=O)n1Cc1ccccc1Cl  -5.47%
16. CCOc1ccccc1C(=O)NC1(C(F)(F)F)NC(=O)N(CCc2ccc(OC)c(OC)c2)C1=O (stereo unspecified)  -2.56%
17. Cc1c(C(=O)N2CCCC2)oc2c1-c1nn(CC(=O)NCc3ccc(OC(C)C)cc3)cc1CC2  -1.91%
18. O=C(Nc1ccccc1-c1nc2ccccc2[nH]c1=O)c1cccs1  -0.0999%
19. COc1cc(OC)cc(C(=O)Nc2cc3nn(-c4ccccc4)nc3cc2Cl)c1  0.391%
20. O=C(Nc1ccc2nc(SCCOc3ccccc3Cl)sc2c1)c1ccco1  4.09%
21. COc1cccc(NC(=O)N(Cc2cn(C)c3ccccc23)C2CCCCCC2)c1  4.58%
22. COc1ccccc1NC(=O)Cn1cnc2ccc(S(=O)(=O)N3CCC(C)CC3)cc2c1=O  7.07%
23. CCc1ccc(NC(=O)CCS(=O)(=O)c2cc3c(cc2Cl)NC(=O)CO3)cc1  7.29%
24. Cc1c(NS(=O)(=O)c2ccc(Cl)cc2)c(=O)n(-c2ccccc2)n1C  7.58%
25. CCc1nnc(SCc2c(F)cccc2Cl)c2cc3sccc3n12  8.52%
26. CN(CC(=O)Nc1cccc(C(F)(F)F)c1)S(=O)(=O)c1cccs1  8.76%
27. COc1ccc(-c2cc(=O)c3c(O)cc(O[C@@H]4O[C@H](CO[C@@H]5O[C@@H](C)[C@H](O)[C@@H](O)[C@H]5O)[C@@H](O)[C@H](O)[C@H]4O)cc3o2)cc1O  9.26%
28. COc1cccc(C(=O)NC(=O)Nc2ccc(-c3cc(C(F)(F)F)nn3-c3ccccc3)cc2)c1  10.7%
29. CC(C)Cn1c(=O)c2ccccc2n2c(CCC(=O)N3CCN(c4cccc(Cl)c4)CC3)nnc12  11.2%
30. CSc1nc(-c2ccccc2Cl)nc2c1Cc1c(CO)cnc(C)c1O2  11.9%
31. COc1ccc(Cl)cc1NC(=O)CSc1nc(-c2cccs2)cc(C(F)(F)F)n1  12.5%
32. CC1=C(C(=O)OCC2CCCCC2)C(c2c(F)cccc2Cl)CC(=O)N1 (stereo unspecified)  14.2%
33. CC(C)C(=O)Nc1nc2c(s1)CC(C(C)(C)C)CC2 (stereo unspecified)  14.5%

For `COc1c(O)cc2oc(-c3ccc(O)c(O)c3)cc(=O)c2c1O`, the Potency was 10 µM (active).
In the case of `Cc1nc(NNC(=O)c2ccccc2)cc(-c2ccccc2)n1`, the Potency is reported as 22.4 µM (active).
For `CCCOc1ccc(N/C=C/C(=O)C(C)(C)C)cc1`, the Potency was 31.6 µM (active).
For `Cc1ccc(S(=O)(=O)Nc2ccccc2CNc2c(C)n(C)n(-c3ccccc3)c2=O)cc1`, the Potency was 28.2 µM (active).
With `CCOc1ccc(-n2c(O)c(/C=N/Nc3nnc(C)c(=O)[nH]3)c3ccccc3c2=O)cc1` the Potency was 39.8 µM (active).
In the case of `O=[N+]([O-])c1ccccc1Nc1ccc(O)cc1`, the Potency is reported as 10 µM (active).
In the case of `Cc1csc(NC(=O)NC2(C(F)(F)F)Oc3ccccc3O2)n1`, the Potency is reported as 8.84 µM (active).
`C/C(=N\Nc1nc2ccccc2[nH]1)c1cccs1` was tested, and the Potency was 25.1 µM (active).
In the case of `C=CC[n+]1c(-c2ccc(C)cc2)csc1NNC(=O)Nc1ccccc1`, the Potency is reported as 25.1 µM (active).
`Cc1cc(C)n2nc(C(=O)Oc3ccc4c(c3)OCO4)nc2n1` was tested, and the Potency was 12.5 µM (active).
`CCCc1nc2ccccc2c(=O)n1/N=C/c1ccc(O)c(O)c1` was tested, and the Potency was 11.2 µM (active).

In order of falling “activity change, negative = inhibition” value:
1. Cc1ccc(NC(=O)Nc2ccccc2)c(Br)c1  11.9% [at 76.4 µM]
2. CCOc1ccc(-n2c(O)c(/C=N/c3ccnn3Cc3ccncc3)c3ccccc3c2=O)cc1  11.4% [at 76.4 µM]
3. Cn1sc(NC(=O)c2ccccc2)nc1=O  8.91% [at 76.4 µM]
4. O=c1c2ccccc2ncn1/N=C/c1ccccc1  7.31% [at 76.4 µM]
5. CCOc1ccc(-n2c(O)c(/C=N/Nc3nc(C)cc(C)n3)c3ccccc3c2=O)cc1  6.76% [at 76.4 µM]
6. Cc1cc(C)n2nc(C(=O)NC(C)(C)C)nc2n1  6.76% [at 76.4 µM]
7. O=[N+]([O-])c1ccc(O)c(/C=N/Nc2ccccc2[N+](=O)[O-])c1  6.62% [at 76.4 µM]
8. C=CCNc1scc(-c2ccccc2)[n+]1CC=C  5.77% [at 76.4 µM]
9. COc1cc(SC)ccc1C(=O)Nc1nc(C)cs1  5.05% [at 76.4 µM]
10. Cc1ccc(S(=O)(=O)CC(=O)Nc2c(C)n(C)n(-c3ccccc3)c2=O)cc1  4.27% [at 76.4 µM]
11. Cc1csc(NC(=O)Nc2ccccc2[N+](=O)[O-])n1  -2.5% [at 76.4 µM]
12. COc1ccc(C(=O)NN(C)c2nc(-c3ccccc3)cc(C)c2S(C)(=O)=O)cc1  -3.35% [at 76.4 µM]
13. O=C(O)c1ccccc1C(=O)Nc1ccccc1[N+](=O)[O-]  -5.21% [at 76.4 µM]
14. Cc1[nH]n(-c2cccc(Cl)c2)c(=O)c1/C=N/n1c(C)nc2ccccc2c1=O  -5.44% [at 76.4 µM]
15. Cc1cc(C)n2nc(C(=O)N3CCN(Cc4ccc5c(c4)OCO5)CC3)nc2n1  -7.58% [at 76.4 µM]
16. CCOC(=O)COc1cc(O)c2c(=O)cc(-c3ccccc3)oc2c1  -11.3% [at 76.4 µM]
17. C/C(=N\Nc1nc(Nc2ccccc2)nc(N2CCOCC2)n1)c1cccs1  -18.1% [at 76.4 µM]
